Source: PubChem BioAssay (National Center for Advancing Translational Sciences (NCATS))
Shown are actives, neighbours in structure and some others; about 7.3% of the full set was active somewhere.
NPC1 promoter act: qHTS Assay for NPC1 Promoter Activators; hit rate 2.4% among 320,000; Potency, µM (top dose mostly 9.22 µM), without a hit: at the top dose activation, actives largely listed as activators; AID 485313, 2010; Huh7 NPC1 promoter luciferase reporter, 24 h; also: % of control where 0% means no effect; nearly all actives have a fitted effect of over 60% in size
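Huh7 reporter cells (NPC1 promoter driving luciferase) are dosed with compound for 24 h at 37 °C, 5% CO2; luciferase detection reagent is then added and luminescence measured after 10 min at ambient temperature.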
ELG1 genotox: qHTS screen for small molecules that induce genotoxicity in human embryonic kidney (HEK293T) cells expressing luciferase-tagged ELG1; HEK293T ELG1-luciferase reporter, luminescence, 16 h; Potency, µM (top dose mostly 46 µM), for inactives: at the highest dose activity change, positive = activation, actives largely listed as activators; hit rate 1.3% among 330,000; also: % of control where 0% means no effect; nearly all actives have a fitted effect of over 60% in size
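ELG1-luciferase HEK293T cells, 2,000/well; compound pinned in; 16 hr, 37 °C, 5% CO2; ONE-Glo, 30 min RT; luminescence on CCD imager.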
SMN2 splice enh: qHTS Assay for Enhancers of SMN2 Splice Variant Expression; Potency, µM (highest dose often 46.1 µM), for inactives: at the top dose activity change, positive = activation, most hits filed as activators; HEK293 SMN2-luciferase splicing reporter, luminescence, 30-36 h; hit rate 2.8% among 210,000; also: % of control where 0% means no effect; nearly all actives have a fitted effect of over 55% in size
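HEK293 cells carry an SMN2 minigene-luciferase reporter in which exon 7 inclusion puts luciferase in frame. Cells were seeded at 2000 cells/well, attached for 10-12 hours, then exposed to compounds for 30-36 hours at 37C before ONE-Glo luminescence.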
KinaseGlo FLuc: Counterscreen for Luciferase (Kinase-Glo TM) Inhibition | Luciferin 4-monooxygenase (Photuris pensylvanica), Q27757 | Kinase-Glo luciferase, ATP luminescence, 8 min | Potency, µM (doses to about 38.3 µM), inactives show at the top dose activity change, negative = inhibition, actives largely listed as inhibitors | hit rate 0.28% among 200,000 | AID 1379, 2008; also: % is scaled to controls: 0 for no effect and ±100 for the full control effect; nearly all actives have a fitted effect of over 60% in size
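Inhibition of Kinase-Glo luciferase light generation was assessed at 10 uM ATP in pH 7.2 imidazole buffer, with luminescence measured after eight minutes at ambient temperature.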
FLuc counter: qHTS profiling assay for firefly luciferase inhibitor/activator using purifed enzyme and Km concentrations of substrates (counterscreen for miR-21 project) | purified FLuc, Km substrates, luminescence inhibition | Potency, µM (highest dose often 57.5 µM), for the others: top-dose activity change, negative = inhibition, usual class: inhibitors | hit rate 6.9% among 360,000 | AID 588342, 2011;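 also: plate controls were vehicle for no effect and reference inhibitor for full effect; nearly all actives have a fitted effect of over 55% in size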
Target sequence (P08659 whole entry, looked up): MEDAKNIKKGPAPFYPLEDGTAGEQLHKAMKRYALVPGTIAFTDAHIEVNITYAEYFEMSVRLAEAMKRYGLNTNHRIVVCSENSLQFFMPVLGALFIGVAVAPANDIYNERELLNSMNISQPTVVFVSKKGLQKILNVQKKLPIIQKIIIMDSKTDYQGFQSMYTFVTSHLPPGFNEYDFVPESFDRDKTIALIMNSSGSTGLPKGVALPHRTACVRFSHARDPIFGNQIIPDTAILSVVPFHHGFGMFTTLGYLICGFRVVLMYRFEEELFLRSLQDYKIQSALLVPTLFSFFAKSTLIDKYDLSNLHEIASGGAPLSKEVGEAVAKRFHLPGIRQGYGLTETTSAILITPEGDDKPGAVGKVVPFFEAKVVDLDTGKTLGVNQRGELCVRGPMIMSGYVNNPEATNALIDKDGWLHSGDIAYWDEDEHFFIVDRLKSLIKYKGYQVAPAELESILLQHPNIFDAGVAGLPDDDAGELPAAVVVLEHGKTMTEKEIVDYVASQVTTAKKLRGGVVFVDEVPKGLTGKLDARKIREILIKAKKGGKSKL
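Purified P. pyralis luciferase (10nM final) with 10uM D-luciferin and 10uM ATP (Km levels) in 50mM Tris acetate pH 7.5, 10mM Mg acetate, 0.01% Tween-20, 0.05% BSA; qHTS 6-point titration, ~60 µM downward; luminescence read.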
Rab9 promoter act: qHTS Assay for Rab9 Promoter Activators | Huh7 Rab9 promoter-luciferase reporter, luminescence, 24 h | Potency, µM (top dose mostly 9.22 µM), for the others: at the top dose activation, negative = inhibition, hits mostly activators | hit rate 2.8% among 320,000 | AID 485297, 2010; also: % of control where 0% means no effect; nearly all actives have a fitted effect of over 60% in size
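Huh7 reporter line, Rab9 promoter upstream of luciferase. Compound exposure 24 h at 37 °C in reduced-serum medium with 10% FBS. Read-out: luminescence.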
Active calls of the source: *; ? = inconclusive; nt = no result shown; [ ] = remark or other dose. Calls follow the shape of the dose curve; as a rule, active = well fitted curve in the direction sought with a large enough effect; inconclusive = small, poorly fitted or top-dose-only effect, or another doubt; inactive = no such curve, though single readings can be large; an effect the other way counts as inactive or inconclusive. Potency is read from the fitted curve at half-maximal effect.

SMILES | NPC1 promoter act | ELG1 genotox | SMN2 splice enh | KinaseGlo FLuc | FLuc counter | Rab9 promoter act
CCOC(=O)C1CCN(c2nc(N)c3c(N)nc(SCC(=O)O)cc3c2C#N)CC1 | -4% | -1% | nt | nt | 17µM* | -1%
Cn1c(=O)n(C)c2cc(NC(=O)c3cc4ccccc4o3)ccc21 | 14% | 16µM* | nt | 3% | ? | 28%
CC(C)c1ccc2c(c1)C1Cc3ccccc3C1N2 (stereo not drawn) | 16% | ? | 21% | -1% | 15µM* | 8%
O=C(N/N=C/c1cccc(OC(=O)c2ccccc2Cl)c1)c1cccnc1 | 24% | 18% | nt | nt | 24µM* | 10%
COc1ccc(/C=C/C(=O)Nc2nonc2NC(C)=O)cc1 | 11% | 7% | 3% | 1% | 24µM* | 24%
CC1CCN(S(=O)(=O)c2cc(C(=O)NCc3ccc(F)cc3)n(C)c2)CC1 | nt | nt | nt | nt | -4% | nt
Cc1ccc(Nc2nc(C)cs2)cc1 | ? | 21µM* | 8.9µM* | -19% | 13µM* | ?
N#C/C(=C\c1c[nH]c2ccccc12)C(=O)c1ccc(O)c(O)c1 | -5%[46.1 µM] | nt | -41% | -5% | nt | -20%[46.1 µM]
OCCSCc1ccccc1 | nt | nt | -9%[9.22 µM] | -4%[7.66 µM] | nt | nt
COc1ccc(-n2nc(C(=O)NCC(=O)N3CC(C)CC(C)C3)c3ccccc3c2=O)cc1OC (stereo not drawn) | 0% | -15% | nt | nt | ? | 0%
CCOc1ccc(CCNC(=O)C2CCC(CNS(=O)(=O)c3ccc(Cl)cc3)CC2)cc1OCC (stereo not drawn) | nt | nt | nt | nt | -8% | nt
O=C(c1cc(-c2cccs2)nc2ccccc12)N1CCN(S(=O)(=O)c2ccccc2)CC1 | -2% | -3% | -9% | -3% | ? | -5%
Cc1ccc(NC(=O)CNC(=O)c2cccc(Cl)c2)nc1 | 11% | ? | nt | nt | ? | 0%
O=[N+]([O-])c1ccc2ncccc2c1CCc1c([N+](=O)[O-])ccc2ncccc12 | nt | nt | 5%[9.22 µM] | -2%[7.66 µM] | nt | nt
c1ccc(-c2csc(N3CCCCCC3)n2)cc1 | 10% | 18µM* | ? | 1% | 15µM* | 19%
COc1ccccc1NC(=O)C1=C(C)Nc2ncnn2C1c1ccc[nH]1 (stereo not drawn) | nt | nt | nt | nt | 5% | nt
N/C(=N\OC(=O)CC1CCCCC1)c1ccncc1 | 0% | 8% | nt | 1% | 19µM* | 1%
COc1ccccc1CC(=O)Nc1ccc2c(c1)CCC2 | -4% | 4% | -9% | 3% | ? | 1%
CN(C)c1ccc(-c2nc3cnccn3c2Nc2cccc(C(F)(F)F)c2)cc1 | nt | nt | 2% | nt | -16% | nt
C/C=C/c1ccccc1OCc1ccc(C(=O)O)o1 | -2% | 6% | nt | -1% | -15% | -6%
COC(=O)CNC(=O)[C@@]1(C)C=C[C@@H](Cc2ccccc2)N1C(C)=O | nt | nt | 14µM* | -24% | nt | nt
COc1cccc(NC(=O)Cn2c(=O)n(CCCC(=O)NCc3ccc4c(c3)OCO4)c(=O)c3ccccc32)c1 | nt | nt | -6% | nt | 0% | nt
COc1ccc2nc(Nc3ccc4c(c3)OCO4)sc2c1 | ? | 5.8µM* | ? | -7% | ? | 4.5µM*
O=C(N/N=C/c1cn(-c2ccccc2)nc1-c1ccc2c(c1)OCCO2)c1ccncc1 | ? | ? | 11µM* | -1% | -18% | ?
Cc1ccc2oc(-c3cccc(NC(=O)/C=C/c4cccc([N+](=O)[O-])c4)c3C)nc2c1 | ? | 0% | 13µM* | -5% | 3.4µM* | 4.5µM*
O=C(Nc1cccc(C(F)(F)F)c1)c1cc(-c2ccc(Cl)cc2)on1 | nt | nt | -9% | nt | 4% | nt
Cc1ccc2nc(COc3ccccc3NC(=O)C(C)(C)C)cc(=O)n2c1 | nt | nt | nt | nt | 0% | nt
COc1ccc(-c2csc3nc(-c4cccnc4)nc(Cl)c23)cc1OC | -8% | -3% | -105% | 2% | -15% | -4%
